This note sets out measurements from PubChem BioAssay AID624330 (Southern Research Specialized Biocontainment Screening …, 2012).

For orientation: inhibition means the relative decrease from the control value, in per cent.

The structures appear in SMILES notation. About 2,100 (0.62%) of roughly 340,000 compounds were called active.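 The calls were made as follows: active = first-screen hits whose inhibition reached a set limit at any dose in the follow-up dose series; inconclusive = inhibition above the set first-screen limit but never retested; inactive = the rest.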 These entries were drawn from the full list. Potency and affinity values are given separately.

Chain of Rac GTPase-activating protein 1 (Homo sapiens) (Q9H0H5 whole entry, looked up): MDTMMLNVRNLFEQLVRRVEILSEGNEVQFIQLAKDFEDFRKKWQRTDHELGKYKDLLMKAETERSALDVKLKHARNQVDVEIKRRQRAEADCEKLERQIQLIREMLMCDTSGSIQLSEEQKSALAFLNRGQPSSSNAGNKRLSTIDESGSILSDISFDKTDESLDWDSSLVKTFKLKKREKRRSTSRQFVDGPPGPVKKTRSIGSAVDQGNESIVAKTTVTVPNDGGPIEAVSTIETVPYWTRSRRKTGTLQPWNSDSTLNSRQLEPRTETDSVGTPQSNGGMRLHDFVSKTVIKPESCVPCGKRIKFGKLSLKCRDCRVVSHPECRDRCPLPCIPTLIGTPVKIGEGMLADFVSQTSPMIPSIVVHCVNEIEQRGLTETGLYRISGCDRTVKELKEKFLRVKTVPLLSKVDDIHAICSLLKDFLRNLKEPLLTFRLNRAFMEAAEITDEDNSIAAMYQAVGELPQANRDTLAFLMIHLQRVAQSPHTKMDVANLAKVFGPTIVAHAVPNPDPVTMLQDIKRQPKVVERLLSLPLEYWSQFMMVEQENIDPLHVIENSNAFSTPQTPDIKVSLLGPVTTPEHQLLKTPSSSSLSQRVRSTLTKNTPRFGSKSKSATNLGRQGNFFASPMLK

This assay has as its target Rac GTPase-activating protein 1 (Homo sapiens) (UniProt Q9H0H5). Nature of the assay: blockers of MgcRacGAP-driven Rac1 GTP hydrolysis – biochemical, ADP Hunter fluorescence, primary and confirmatory, confirmation (AID 624330).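 Also: fluorescence reports GDP produced by GAP-driven GTP hydrolysis.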 Particulars: MgcRacGAP-stimulated Rac1 GTP hydrolysis, at 30 µM, hits give high values, GST-tagged Rac1 F28L mutant substrate.
For `CCN(CC(=O)Nc1cc(Cl)ccc1C)C(=O)COc1ccccc1F`, the inhibition is -0.45% (inactive).
The figure for `C=CCOc1ccc(/C=N/Nc2ccccn2)cc1OC` is 9.55% (inactive); for `C(=N\n1cnnc1)/c1ccc(N2CCOCC2)cc1` it is 8.48% (inactive); for `CCCOc1ccc(/C=N/Nc2ccccn2)cc1OC` it is 13.1% (inactive).
Turning to `Brc1ccc(/C=N/Nc2ccccn2)cc1`, the inhibition is 10.9% (inactive).
The figure for `Clc1ccc(/C=N/Nc2ccccn2)cc1` is 11.1% (inactive); for `COc1cc(/C=N/Nc2ccccn2)ccc1OCC(C)C` it is 1.63% (inactive); for `Cc1ccc(N/N=C/c2ccc(N3CCOCC3)cc2)cc1C` it is 24.2% (inactive).
The figure for `CCOc1ccc(/C=N/Nc2ccccn2)cc1OC` is 6.25% (inactive); for `COc1ccccc1-c1nnc(SC)n1C` it is 7.84% (inactive).
The figure for `CC(=O)N1N=C(c2ccccc2)CC1c1ccc2c(c1)OCO2` (centres undefined) is 13.6% (inactive); for `CC(C)(C)OC(=O)C[C@H]1C/C=C\C[C@@H](CC(=O)NCCO)C(=O)N[C@H](Cc2ccccc2)COC1=O` it is 5.95% (inactive).
Turning to `CC1Cc2ccccc2N1S(=O)(=O)c1cnc(Cl)c(Cl)c1` (centres undefined), the inhibition was 6.78% (inactive).
The figure for `O=S(=O)(NCC(c1ccc2c(c1)OCO2)N1CCOCC1)c1ccccc1` (centres undefined) is 4.31% (inactive); for `O=C(CCCC1=NS(=O)(=O)c2ccccc2N1)NCCc1ccc(Cl)cc1` it is 12.4% (inactive); for `CN(C1CCCCC1)S(=O)(=O)c1ccc(=S)[nH]c1` it is 16.8% (inactive).
As to `Cc1cccc(COCC(Cc2ccccc2)N2CCN(C(=O)c3cc(Cl)cc(Cl)c3)CCC2=O)c1` (centres undefined), the inhibition was 10.4% (inactive).
The figure for `Cc1noc(C)c1COc1ccc(C(=O)N2CCN(c3ccccc3O)CC2)cc1` is -2.07% (inactive).
As to `O=C(Nc1nc2ccc(F)cc2s1)C1CC(=O)N(c2ccc3c(c2)OCCO3)C1` (centres undefined), the inhibition is 3.42% (inactive).
As for `CC(C)(C)c1ccc(NC(=O)COC(=O)C2CCCC2)cc1`, the figure is 6% (inactive).
On to `C(=N\Nc1ccccc1)/c1ccc(N2CCOCC2)cc1`, for which the inhibition was 11% (inactive).
In the case of `O=C(N/N=C/c1ccc(N2CCOCC2)cc1)c1ccccn1`, the inhibition was 3.4% (inactive).
As for `COc1ccc(/C=N/Nc2ncnc3sc4c(c23)CCCC4)cc1OC`, the figure is 2.22% (inactive).
As to `COc1cc(/C=N/Nc2ncnc3sc4c(c23)CCC4)ccc1O`, the inhibition is 6.14% (inactive).
For `Cc1cc2ncn(S(=O)(=O)c3ccc(S(=O)(=O)N4CCCCCC4)cc3)c2cc1C`, the inhibition is -3.86% (inactive).
The figure for `Cn1c(SCC(=O)Nc2ccccc2Cl)nnc1C1CC1` is 2.31% (inactive); for `COc1ccc([N+](=O)[O-])cc1NS(=O)(=O)c1cc(C(=O)O)ccc1OC` it is -0.88% (inactive); for `C=CCn1c(C)cc(C(=O)COC(=O)C2CC(=O)N(CCc3ccc(OC)c(OC)c3)C2)c1C` (centres undefined) it is 2.85% (inactive).
Take `COc1ccc(C=O)cc1COc1ccc(Cl)cc1[N+](=O)[O-]`: the inhibition was 0.45% (inactive).
The figure for `CCCCOc1ccc(C(CC(=O)NC)C(=O)O)cc1` (centres undefined) is 1.11% (inactive).
As for `Cc1ccc(NC(=O)c2ccccc2)cc1`, the figure is 8.58% (inactive); as for `CN1c2ccccc2C(O)=C(C(=O)Nc2ccccc2)S1(=O)=O`, 5.83% (inactive).
The figure for `Cc1ccc(NC(=O)C2=C(O)c3ccccc3N(C)S2(=O)=O)cc1` is 10.1% (inactive).
As for `O=C(Nc1ccc(-c2ccccc2)cc1)c1ccccc1`, the inhibition is 10.2% (inactive).
The figure for `Cc1onc(-c2c(F)cccc2Cl)c1C(=O)N=C(N)N1CCCC1` is 4.34% (inactive); for `CCOC(=O)C1CCCCN1C(=O)c1oc2c(Cl)cc(C)cc2c1C` (centres undefined) it is -3.11% (inactive); for `CCCCN(C)C(=O)Cc1c(OC)ccc2cc(Br)ccc12` it is 10.7% (inactive).
As for `COc1ccc(/C=N/n2cncn2)cc1Cn1nc(C)c([N+](=O)[O-])c1C`, the figure is 6.36% (inactive); as for `CCOc1ccccc1N1CCN(Cc2ccc(OC)c(OC)c2OC)CC1`, 13.8% (inactive).
The figure for `Cc1ccc(SCCN2CCN(CCc3ccccc3)CCC2=O)cc1` is 12% (inactive); for `COc1ccc(CN2CCN(C(c3ccc(F)cc3)c3ccc(F)cc3)CC2)c(OC)c1OC` it is 6.11% (inactive); for `Cc1ccc(SCCN2CCN(C)CC2)cc1` it is -7.97% (inactive).
For `COc1ccc(-n2c(SCC(=O)Nc3ccc(Br)cc3)nc(O)cc2=O)cc1`, the inhibition was 10.3% (inactive).
The figure for `c1ccc(CN2CCC(N3CCN(Cc4ccc5c(c4)OCO5)CC3)CC2)cc1` is 13.3% (inactive).
In the case of `OCCC1CN(Cc2ccncc2)CCN1C1CCCC1` (centres undefined), the inhibition was 5.79% (inactive).
The figure for `O=C(c1ccncc1)N1CCN(C2CCCCC2)CC1` is 19.7% (inactive).
Turning to `O=C(c1ccc(F)cc1)N1CCCC(N2CCN(Cc3ccc4c(c3)OCO4)CC2)C1` (centres undefined), the inhibition is 8.04% (inactive).
The figure for `COCCNC(=O)CC(c1ccccc1)c1ccccc1` is 10.4% (inactive); for `CCOc1ccc(CN(C)C(=O)CN2C(=O)NC3(CCCc4ccccc43)C2=O)cc1` (centres undefined) it is 13% (inactive); for `CC(C)(C)NC(=O)C(c1ccccn1)N(C(=O)c1csnn1)C1CCCC1` (centres undefined) it is 0.77% (inactive).
Take `O=C(COc1ccc(C(=O)Nc2ccc(Cl)cc2)cc1)NCc1ccccc1`: the inhibition is 8.5% (inactive).
The figure for `Cc1cc(/C=C2/NC(=O)N(Cc3ccccc3F)C2=O)c(C)n1-c1ccccn1` is 4.33% (inactive); for `COc1ccc(N(C)S(=O)(=O)c2cccc(C(=O)NCC(c3cccs3)N(C)C)c2)cc1` (centres undefined) it is 5.09% (inactive); for `Cc1cc(C)nc(NC(=O)/C=C/c2ccccc2Cl)c1` it is 9.19% (inactive).
As for `Cc1cc(C)nc(NC(=O)/C=C/c2ccccc2Cl)n1`, the figure is 6.5% (inactive).
The figure for `CC(C)(C)OC(=O)N/N=C/c1ccc(N2CCOCC2)s1` is 25.5% (inactive); for `C(=N\N(c1ccccc1)c1ccccc1)/c1ccc(N2CCOCC2)s1` it is 15.3% (inactive); for `O=C(O)c1cc(N/N=C/c2ccc(N3CCOCC3)s2)ccc1Cl` it is 25.9% (inactive).
On to `C(=N\n1cnnc1)/c1ccc(N2CCOCC2)s1`, for which the inhibition is 10.2% (inactive).
The figure for `O=C(N/N=C/c1ccc(N2CCOCC2)s1)c1ccccc1Br` is 10% (inactive).
With `CC(C)NC(=S)N/N=C/c1ccc(N2CCOCC2)cc1`, the inhibition is 0.94% (inactive).
The figure for `Clc1cccc(N/N=C/c2ccc(N3CCOCC3)cc2)c1` is 0.9% (inactive); for `CCOC(=O)N/N=C\c1ccc(C)s1` it is 3.68% (inactive).
The figure for `Cc1ccccc1S(=O)(=O)N(C)C[C@@H]1OCc2ccccc2-c2c(n(C)c3ccccc23)C(=O)N([C@H](C)CO)C[C@@H]1C` is 14.2% (inactive).
In the case of `COc1ccc(Cl)cc1C(=O)NNC(=O)c1n[nH]c2ccccc12`, the inhibition is 4.94% (inactive).
As for `Cc1ccc(S(=O)(=O)/N=C(\Nc2cc(C)on2)c2ccc(Cl)cc2)cc1`, the figure is 8.35% (inactive).
As for `Cc1cn2c(-c3ccc(Cl)cc3)nnc2s1`, the figure is -3.08% (inactive).
As for `O=C(NCc1cccnc1)C(=O)NCC1OCCCN1S(=O)(=O)c1ccc(Cl)cc1` (centres undefined), the figure is 1.54% (inactive); as for `Cc1cc(=O)cc(C)n1-c1ccc2c(c1)nc(C)n2-c1ccccc1`, 2.42% (inactive).
`Cc1ccc(S(=O)(=O)N2CCN(C(=O)Cc3ccc4c(c3)OCCO4)CC2)cc1C`: the inhibition is 6.6% (inactive).
As for `CCCCc1ccc(NC(=S)NCCc2ccc(F)cc2)cc1`, the figure is -17.2% (inactive).
The figure for `CCOc1ccc(-n2c(-c3ccco3)nc3c(cnn3-c3ccc(C)cc3)c2=O)cc1` is 2.66% (inactive); for `O=C(CN(Cc1ccco1)S(=O)(=O)c1ccccc1)N/N=C/c1ccccc1C(=O)O` it is 8.11% (inactive).
The figure for `COc1ccc(/C=N/NC(=O)CN(Cc2ccccc2)S(=O)(=O)c2ccc3c(c2)OCCO3)cc1` is 7.2% (inactive).
With `O=C(CN(Cc1ccco1)S(=O)(=O)c1ccccc1)N/N=C/c1cccc(O)c1`, the inhibition was 8.45% (inactive).
As for `Cc1ccc(/C=N/NC(=O)CN(Cc2ccccc2)S(=O)(=O)c2ccc3c(c2)OCCO3)cc1`, the inhibition is 2.63% (inactive).
The figure for `CN(C)CCCN=Cc1c(-c2ccccc2)[nH]n(-c2nc3ccccc3s2)c1=O` is 20.7% (inactive); for `O=C(NCc1ccc2c(c1)OCO2)Nc1cccc(Cl)c1` it is 11.9% (inactive); for `COc1ccc(-c2nc3c(Br)c(N)c(Br)cc3o2)cc1` it is -0.217% (inactive).
Turning to `Clc1ccc2nc3ccccc3cc2c1`, the inhibition was 2.87% (inactive).
The figure for `Nc1cccc(O)c1` is 18.5% (inactive); for `Nc1ccc2cc3ccccc3cc2c1` it is 17.6% (inactive); for `O=C(Oc1ccc2ccc(O)cc2c1)c1ccccc1Cl` it is 18.6% (inactive).
The figure for `CCc1ccc(NC(=O)CSc2nc3ccccc3nc2N2CCCCC2)cc1` is 6.49% (inactive); for `O=C(Cc1ccc(Cl)cc1)c1ccc(O)cc1` it is 9.32% (inactive); for `Oc1ccc(/C=N/n2cnn(Cc3ccccc3Cl)c2=S)c(O)c1` it is 8.66% (inactive).
The figure for `O=C(Cc1ccc(Cl)cc1)NNc1c(F)c(F)cc(F)c1F` is 5.43% (inactive); for `O=C(Cc1c(F)cccc1Cl)c1ccc(O)cc1O` it is -1.08% (inactive).
In the case of `CCN1C(=O)C(C(=O)c2ccccc2)SC1=S` (centres undefined), the inhibition was 2.79% (inactive).
The figure for `CSc1ncnc2c1ncn2CCCN1CCN(Cc2cccc3ccccc23)CC1` is 18.8% (inactive).
As for `O=C(Oc1ccccc1C(=O)Nc1ccccc1)c1ccc(Br)c([N+](=O)[O-])c1`, the figure is 14.5% (inactive); as for `CC(=O)Nc1ccc(C(=O)OCC(=O)c2ccc(C)c([N+](=O)[O-])c2)cc1`, -0.02% (inactive); as for `O=C(c1ccc2snnc2c1)N1CCSCC1`, 12.5% (inactive).
Regarding `COc1ccc(OC)c(/C=N/N(C)c2ccccc2)c1`, the inhibition is 19.4% (inactive).
As for `COc1cc(/C=N/N(c2ccccc2)c2ccccc2)ccc1O`, the figure is 21% (inactive); as for `CCOc1ccc(/C=N/N(C)c2ccccc2)cc1OC`, 8.29% (inactive).
The figure for `COc1ccc(/C=N/N(c2ccccc2)c2ccccc2)cc1O` is 10.2% (inactive); for `CN(/N=C/c1cc(Br)cc(Br)c1O)c1ccccc1` it is 5.13% (inactive).
As for `COc1cc(/C=N/S(=O)(=O)c2ccccc2)cc(OC)c1O`, the figure is 9.73% (inactive).
